From PubChem BioAssay (Tox21)
Inconclusive results are not listed. Where a call stands in place of a potency, no number is given. Calls of active or inactive are those of the source. The call rests on the fitted dose curve; in most records, active means well fitted activation curve with a large enough effect in the repeat runs; inconclusive means weak or mixed curves; inactive means no such curve, though single readings can be large or run the other way.

Biological target: Nuclear receptor subfamily 1 group I member 2 (Homo sapiens) (UniProt O75469)
Experiment: CYP3A4 induction through human pregnane X receptor (PXR) by small molecules, qHTS assay (AID 1346984); further: nearly all actives have a fitted effect of over 40% in size
Conditions: DPX-2 HepG2 PXR, CYP3A4-luciferin luminescence, 24 h; series mostly up to 46.1 µM
Description: National Center for Advancing Translational Sciences [NCATS]
NIH Chemical Genomics Center [NCGC]
U.S. Environmental Protection Agency [EPA]
National Institutes of Environmental Health Sciences [NIEHS]
National Toxicology Program [NTP]
The Pregnane X receptor (PXR), a ligand activated nuclear receptor plays a critical role in the regulation of genes involved in drug metabolism and transporters. Activation of PXR is responsible for unwanted adverse drug reactions. PXR binds xenobiotics and when compounds interact with PXR enhances the expression of CYP3A genes. Identifying the compounds with the potential for PXR activation and CYP3A4 induction can be of importance in improving the efficacy of drugs with less toxicity and avoiding drug-drug interactions.
DPX-2 (Puracyp, Inc.) cell lines, used for screening against human PXR activation has HepG2 cells co-transfected with a PXR response element and a luciferase construct containing CYP3A4 promoter. Increase in luciferase activity can be used to identify the compounds that cause the induction of CYP3A4.
DPX-2 cells were dispensed at 2,000 cells per well in 5uL of assay medium into white, solid-bottom 1536-well plates using a Multidrop Combi dispenser (Thermo Scientific). The assay plates were incubated at 37C for 5hr before transferring 23nL of test compounds dissolved in DMSO and positive control via Pintool station (Wako). The assay plates were incubated at 37C for 24hr. After 24hr compound treatment, 1uL of 3uM (final concentration) P450 substrate (P450-Glo CYP3A4 screening system with Luciferin-IPA, Promega) was added by a Flying Reagent Dispenser (FRD, Aurora Discovery). The assay plates were incubated for 3hr at 37C. Then 5ul One-Glo assay reagent (Promega) was added to each plate by an FRD and following 30 min incubation at room temperature, luciferase activity was quantified on a ViewLux plate reader (Perkin Elmer).
Potency means the concentration at half of the fitted maximal effect.

CCN(CC)CCOc1ccc2c(c1)C(=O)c1cc(OCCN(CC)CC)ccc1-2 was tested. Which Potency did it give?
The Potency was “inactive”.

For Cc1c(Cn2ccnc2)c2ccccc2n1CCC(=O)O, which Potency is on record?
Its Potency is “inactive”.

Cl/C(=C\n1cncn1)c1ccc(Cl)cc1Cl was tested. Which Potency did it give?
The Potency was 22.4 µM (active).

For O=C(O)COC(=O)Cc1ccccc1Nc1c(Cl)cccc1Cl, which Potency is on record?
The Potency was “inactive”.

Which Potency does the source give for CNS(=O)(=O)Cc1ccc2[nH]cc(CCN(C)C)c2c1 here?
The Potency was “inactive”.

How did the Potency turn out when Nc1ccc(C(=O)Nc2ccccc2N)cc1 was run?
Its Potency is “inactive”.

Which Potency does the source give for COc1ccc2[nH]c(S(=O)Cc3ncc(C)c(OC)c3C)nc2n1 (stereo not given) here?
Its Potency is “inactive”.

With O=C(O)[C@@H]1[C@H]2C[C@H]3c4[nH]c5ccccc5c4CCN3C[C@@H]2CC[C@@H]1O as the compound, how does the Potency read?
The Potency was “inactive”.

With O=C1[C@H](CC[C@H](O)c2ccc(F)cc2)[C@@H](c2ccc(O)cc2)N1c1ccc(F)cc1 as the compound, how does the Potency read?
Its Potency is “inactive”.

Which Potency does the source give for NC(N)=NN=C(/C=C/c1ccc([N+](=O)[O-])o1)/C=C/c1ccc([N+](=O)[O-])o1 here?
The Potency was “inactive”.

Cc1ccccc1N=Nc1ccc(N=Nc2c(O)ccc3ccccc23)c(C)c1 was tested. Which Potency did it give?
Its Potency is 7.94 µM (active).

How did the Potency turn out when CC[C@H](C)[C@H](N)C(=O)O was run?
Its Potency is “inactive”.

For NC(=S)N/N=C/c1cccnc1, which Potency is on record?
Its Potency is “inactive”.

How did the Potency turn out when NC(N)=N/N=C/c1c(Cl)cccc1Cl was run?
Its Potency is “inactive”.

How did the Potency turn out when OC(CCN1CCCCC1)(c1ccccc1)C1CCCCC1 (stereo not given) was run?
The Potency was “inactive”.

How did the Potency turn out when CC(C(=O)O)c1ccc(C(=O)c2ccccc2)s1 (stereo not given) was run?
The Potency was “inactive”.

Which Potency does the source give for CC(=O)Nc1ccc(/C=N/NC(N)=S)cc1 here?
Its Potency is “inactive”.

c1ccc(-c2nc[nH]c2-c2ccccc2)cc1 was tested. Which Potency did it give?
Its Potency is “inactive”.

For N=C(N=C(N)N)N1CCOCC1, which Potency is on record?
Its Potency is “inactive”.

C=Cc1c(C)c2cc3[nH]c(cc4nc(cc5nc(cc1[nH]2)C(C)=C5CCC(=O)O)C(CCC(=O)O)=C4C)c(C)c3C=C was tested. Which Potency did it give?
Its Potency is “inactive”.

Which Potency does the source give for O=S1(=O)c2cccc3cccc(c23)N1CCCN1CCN(c2ccc(F)cc2)CC1 here?
Its Potency is “inactive”.

CCOC(=S)SSC(=S)OCC was tested. Which Potency did it give?
Its Potency is “inactive”.

CC(C)NCC(O)c1cc(O)cc(O)c1 (stereo not given) was tested. Which Potency did it give?
The Potency was “inactive”.

For Cc1nc2ccccc2n1Cc1ccc(Cl)cc1, which Potency is on record?
The Potency was “inactive”.

CC(=O)N(O)CCCCCNC(=O)CCC(=O)N(O)CCCCCNC(=O)CCC(=O)N(O)CCCCCN was tested. Which Potency did it give?
Its Potency is “inactive”.

Which Potency does the source give for NC[C@H]1O[C@H](O[C@H]2[C@H](O)[C@@H](O[C@H]3O[C@H](CO)[C@@H](O)[C@H](N)[C@H]3O)[C@H](N)C[C@@H]2N)[C@H](O)[C@@H](O)[C@@H]1O here?
Its Potency is “inactive”.

Which Potency does the source give for Cc1cc(CC(=O)O)c(C)n1-c1ccc(Cl)cc1 here?
The Potency was “inactive”.

How did the Potency turn out when Cn1c(NCCN(CCO)CCCc2ccc([N+](=O)[O-])cc2)cc(=O)n(C)c1=O was run?
The Potency was “inactive”.

How did the Potency turn out when CCN(CC)C(C)CN1c2ccccc2Sc2ccccc21 (stereo not given) was run?
The Potency was 3.98 µM (active).

CC(=O)NCCCS(=O)(=O)O was tested. Which Potency did it give?
Its Potency is “inactive”.

With O=C(O)Cc1sc(-c2ccccc2)nc1-c1ccc(Cl)cc1 as the compound, how does the Potency read?
The Potency was “inactive”.

How did the Potency turn out when Oc1ccc(C(O)CNCCCCCCNCC(O)c2ccc(O)c(O)c2)cc1O (stereo not given) was run?
The Potency was “inactive”.

For CCN1CCC[C@H]1CNC(=O)c1c(OC)ccc(Br)c1OC, which Potency is on record?
The Potency was “inactive”.

How did the Potency turn out when CC(C(=O)O)c1ccc(-c2ccccc2)c(F)c1 (stereo not given) was run?
Its Potency is “inactive”.

Which Potency does the source give for CCOC(=O)[C@H](CCc1ccccc1)N[C@H]1CCc2ccccc2N(CC(=O)O)C1=O here?
Its Potency is 10 µM (active).

With CN1CCC(=C2c3ccccc3CCc3sccc32)CC1 as the compound, how does the Potency read?
Its Potency is 28.2 µM (active).

O=C(O)Cn1c(C(=O)Nc2nc(-c3ccccc3Cl)cs2)cc2ccccc21 was tested. Which Potency did it give?
Its Potency is “inactive”.

For CN(c1nccc(=O)[nH]1)C1CCN(c2nc3ccccc3n2Cc2ccc(F)cc2)CC1, which Potency is on record?
The Potency was “inactive”.

CC1(C)CCC(C)(C)c2cc(NC(=O)c3ccc(C(=O)O)cc3)ccc21 was tested. Which Potency did it give?
Its Potency is “inactive”.

For COc1ccccc1OC(=O)Oc1ccccc1OC, which Potency is on record?
Its Potency is “inactive”.
